The sample as a whole holds a higher share of hits than the screen did.
CD40 NFkB inh: CD40 pathway inhibition in BL2 cells. 83,000 compounds, 0.94% hits. BL2 NF-kB luciferase reporter, CD40L-induced, 4 h. inhibition, % at 10 µM;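 active = mean inhibition of at least 50% with a set share of replicates also reaching that level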;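 note: 0% = neutral control wells and 100% = IKK inhibitor VII at 50 µM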
Numbers without * were called inactive; [ ] = dose if it differs, or a comment.

SMILES	CD40 NFkB inh
C/C=C/c1ccccc1[C@H]1[C@@H](C#N)N(C(=O)NC2CCCCC2)[C@H]1CO	0[25 µM]
Cn1cnc([N+](=O)[O-])c1Oc1cccc2ccccc12	29
CN(C)c1ccc(NC(=O)c2ccc3c(c2)nnn3C)cc1	-58
CC(C)NC(=O)N1[C@H](C#N)[C@@H](c2ccc(C#CC3CC3)cc2)[C@@H]1CO	14[25 µM]
C[C@H]1CCCCO[C@H](CN(C)C(=O)C2CCCCC2)[C@@H](C)CN([C@@H](C)CO)C(=O)c2cc(NS(=O)(=O)c3ccccc3)ccc2O1	14[25 µM]
O=C(C[C@@H]1C=C[C@H](NC(=O)c2cccc(F)c2)[C@H](CO)O1)NCc1ccccc1	5
Cc1ccc2ncccc2c1[N+](=O)[O-]	6
COc1ccc(-c2cnc3n2CCCCC3)cc1	2
O=C(Nc1ncccc1O)c1ccc(OCC2CCCO2)cc1 (stereo unspecified)	39
CCOCCCNC(=O)/C(C#N)=C/c1ccc(Cl)c([N+](=O)[O-])c1	73*
Cc1noc(C)c1NC(=O)N(C)C[C@@H]1Oc2ccc(NC(=O)CCCN(C)C)cc2C(=O)N([C@H](C)CO)C[C@H]1C	5[25 µM]
O=C(N/N=C/c1ccc[nH]1)c1ccc(O)cc1	-39
O=S(=O)(Nc1cccnc1)c1ccc2c(c1)OCCO2	3
Cc1ccccc1S(=O)(=O)N1CCCCN2[C@H](CO)[C@@H](c3ccc(-c4cccc(F)c4)cc3)[C@H]2C1	7[25 µM]
COc1cccc(S(=O)(=O)N(C)C[C@H]2OCc3ccccc3-c3c(n(C)c4ccccc34)C(=O)N([C@H](C)CO)C[C@@H]2C)c1	57*[25 µM]
CNC(=S)NN=C(C)CCCC(C)=NNC(=S)NC	71*
C[C@H](NC(=O)C[C@@H]1C[C@H]2c3cc(N(C)C)ccc3O[C@H]2[C@@H](CO)O1)c1ccccc1	4[25 µM]
CO[C@@H](CN(C)C(=O)Nc1ccc(Cl)cc1)[C@@H](C)CN(Cc1ccccc1Cl)[C@@H](C)CO	7[25 µM]
CCCNC(=O)N1[C@H](C#N)[C@H](c2ccc(C#Cc3cccc(F)c3)cc2)[C@H]1CO	77*[25 µM]
O=C(NCC[C@@H]1CC[C@@H](NS(=O)(=O)c2cccc(F)c2)[C@@H](CO)O1)C1CCCC1	-8
COc1ccccc1C(=O)N1C[C@H]2[C@@H](c3ccccc31)[C@H](CO)N2Cc1ccc(F)cc1	5[25 µM]
CCNC(=O)[C@@H]1[C@@H](CO)[C@@H]2Cn3c(ccc(C4=CCCCC4)c3=O)[C@H]1N2CCC(F)(F)F	5[25 µM]
NCC[C@H]1CC[C@@H](NC(=O)Cc2ccncc2)[C@@H](CO)O1	-8[25 µM]
C[C@H]1CN([C@@H](C)CO)C(=O)CCCn2cc(nn2)CO[C@H]1CN(C)C(=O)NC1CCCC1	15
C[C@H](CO)N1C[C@H](C)[C@@H](CN(C)Cc2ccc(Oc3ccccc3)cc2)Oc2c(NC(=O)CCC(F)(F)F)cccc2C1=O	70*[25 µM]
SMILES	CD40 NFkB inh
N#C[C@H]1[C@H](c2ccc(C#Cc3cccc(F)c3)cc2)[C@@H](CO)N1C(=O)C1CCC1	55*
O=S(=O)(c1cccc(-c2cn3ccccc3n2)c1)N1CCCCC1	7
CC=Cc1ccc2n(c1=O)C[C@@H]1[C@@H](CO)[C@H](C(=O)NC3CCCC3)N(C(=O)C3CCC3)[C@H]21 (mixture of isomers)	0
CC(=NNC(=O)c1ccncc1)c1ccccc1O	-48
COc1ccc2c3c([nH]c2c1)[C@H](CO)N(C(=O)Nc1ccc(F)cc1)CC31CN(S(=O)(=O)c2ccc(C)cc2)C1	18[25 µM]
O=C(Nc1ccc(N2CCOCC2)cc1)c1cnccn1	81*
CN1C(=O)c2cc(NC(=O)C3CC3)ccc2OC[C@@H]2O[C@@H](CC(=O)NCCc3ccncc3)CC[C@H]21	6
COc1ccc(/C=N/NC(=O)CCn2cnc3ccccc32)cc1	-7
CNC[C@H]1Oc2ccc(N(C)C)cc2CC(=O)N(C)C[C@H]1C	-4
O=C(C[C@@H]1CC[C@H]2[C@@H](COC[C@@H](O)CN2Cc2nccs2)O1)NCc1ccccc1Cl	-10[25 µM]
C[C@@H]1CC=CC[C@H](c2ccc3c(c2)OCO3)NC(=O)[C@H](C)N(C)C(=O)c2ccccc2O1 (mixture of isomers)	14[25 µM]
CCC(=O)N1Cc2cc(C(=O)N3CCCCC3)nc(-c3cccc(-c4cccnc4)c3)c2[C@H]1CCO	1[25 µM]
COc1cccc(C(=O)N2C[C@H]3[C@@H](c4ccccc42)[C@@H](CO)N3C(=O)c2cccc(F)c2)c1	5[25 µM]
Cc1ccc(-c2nnc(-c3ccc4c(c3)OCO4)o2)cc1	-65
CCC(=O)N1[C@@H]2c3ccc(-c4ccccc4)c(=O)n3C[C@@H]2[C@@H](CO)[C@@H]1C(=O)N(C)C	-7[25 µM]
C[C@]12CCC(=O)C=C1CC[C@@H]1[C@@H]2[C@@H](O)C[C@@]2(C)[C@H]1CC[C@]2(O)C(=O)COC(=O)CCC(=O)O	24
N#C[C@H]1[C@H](c2ccc(C#Cc3cccc(F)c3)cc2)[C@@H](CO)N1C(=O)C1CCCC1	42
O=C([C@@H]1[C@@H](CO)[C@@H]2Cn3c(cccc3=O)[C@H]1N2)N1CCc2ccccc2C1	-3[25 µM]
COc1ccc(-c2cc(=O)c3c(C)cc(O)cc3o2)cc1	-60
CC(=O)Nc1cccc2c1O[C@@H](CN(C)C)[C@H](C)CN(C)C2=O	11
CN(CC(=O)Nc1ccccc1Br)C(=O)CNC(=O)c1ccc2c(c1)OCO2	-4
O=C(CN1c2ccccc2Sc2ccccc21)N/N=C/c1ccc(Cl)cc1	16
O=C(NCCc1ccccc1)c1ccc2nccnc2c1	72*
OC[C@H]1N[C@@H](CNCC2CCC2)[C@@H]1c1ccc(C2=CCCCC2)cc1	3[25 µM]
COc1ccc(C(=O)/C=C/C(=O)N(CC(=O)NCCC(C)C)Cc2cccs2)c(O)c1	90*
SMILES	CD40 NFkB inh
c1cncc(-c2nc(-c3ccc4c(c3)OCCO4)cs2)c1	-59
C[C@@H]1CN([C@H](C)CO)C(=O)c2c(c3ccccc3n2C)-c2ccccc2CO[C@@H]1CN(C)S(=O)(=O)c1ccc(Cl)cc1	0
O=C(Nc1cccc(Cl)c1)N1[C@@H]2CNC[C@H]1C2c1ccc(/C=C/c2ccccc2)cc1 (stereo partly specified)	7[25 µM]
COc1ccccc1N(C(C)=O)C1=C(Cl)C(=O)c2ccccc2C1=O	101*
CC(=O)N(C)C[C@H]1Oc2ccc(NS(C)(=O)=O)cc2CC(=O)N(C)C[C@@H]1C	-1
N#C[C@@H]1[C@@H](c2ccc(C#Cc3cccc(F)c3)cc2)[C@@H](CO)N1C(=O)C1CCCC1	-47
C/C=C/c1ccc([C@H]2[C@H](CO)N(C(=O)CC)[C@H]2CN(C)S(C)(=O)=O)cc1	11[25 µM]
C/C(=N/NC(=O)c1ccccn1)c1ccco1	18
CCCC(=O)O[C@]1(C(=O)COC(C)=O)CC[C@H]2[C@@H]3C[C@H](F)C4=CC(=O)C=C[C@]4(C)[C@@]3(F)[C@@H](O)C[C@@]21C	56*
N#C[C@@H]1[C@H](c2ccc(C#CCC3CCCC3)cc2)[C@@H](CO)N1C(=O)c1ccccn1	7[25 µM]
CN1c2ccc(-c3cccc(F)c3)cc2[C@@H]2[C@@H](CCN2S(=O)(=O)c2cccc(F)c2)[C@H]1CO	4

Source: PubChem BioAssay (Broad Institute)
